# In all, about 39,000 compounds went through this assay and about 3,300 (8.5%) were called active. Only a selection was taken, and actives are over-represented in it overall.
# Test system: HepG2
# Assay: cytotoxicity call (relative viability < 0.9)
# Conditions: 10 µM
row,Structure (SMILES),cytotoxicity call
1,CC(C)NC(=O)N(C)C[C@@H]1Oc2c(NC(=O)Nc3ccc4c(c3)OCO4)cccc2C(=O)N([C@@H](C)CO)C[C@H]1C,active
2,C[C@@H]1CCCCO[C@@H](CN(C)C(=O)Nc2ccc(C(F)(F)F)cc2)[C@H](C)CN([C@H](C)CO)C(=O)c2cc(NC(=O)NC3CCCCC3)ccc2O1,active
3,COc1ccnc(N)c1,inactive
4,C[C@H]1COC(=O)[C@@H](Cc2ccc(F)cc2)CCC=CC[C@@H](CC(=O)N[C@H](CO)Cc2ccccc2)C(=O)N1,inactive
5,Cc1ccc(N2C(=O)c3ccccc3[C@](C)(C(=O)NCCN3CCOCC3)[C@@H]2c2ccc(CO)cc2)nc1,inactive
6,CC(C)CC#Cc1ccc2c(c1)O[C@H](CN(C)C(=O)C1CCOCC1)[C@H](C)CN([C@H](C)CO)S2(=O)=O,inactive
7,C[C@H](CO)N1C[C@H](C)[C@H](CN(C)S(=O)(=O)c2ccccc2)OCCCC[C@H](C)Oc2ccc(NC(=O)Nc3ccc(C(F)(F)F)cc3)cc2C1=O,inactive
8,CC1=C(C)C(=O)C(CCCCCCCCCC[P+](c2ccccc2)(c2ccccc2)c2ccccc2)=CC1=O,active
9,Nc1ncnc(NC[C@H]2CCCO2)c1[N+](=O)[O-],inactive
10,NC(=O)C1CCN(C(=O)c2ccco2)CC1,inactive
11,C[C@@H]1CCCCO[C@H](CN(C)C(=O)Nc2cccc3ccccc23)[C@H](C)CN([C@@H](C)CO)C(=O)c2cc(NS(=O)(=O)c3cn(C)cn3)ccc2O1,inactive
12,C[C@H](CO)N1C[C@H](C)[C@H](CN(C)Cc2ccc(-c3ccccc3)cc2)Oc2c(NC(=O)c3ccc(-c4nccs4)cc3)cccc2C1=O,inactive
13,C[C@H]1CN([C@@H](C)CO)C(=O)c2cccc(NC(=O)c3ccc(-c4nccs4)cc3)c2O[C@@H]1CN(C)Cc1ccc(C(=O)Nc2ccccc2N)cc1,inactive
14,CO[C@H]1CN(C)C(=O)c2cc(NS(=O)(=O)c3ccccc3)ccc2OC[C@H](C)N(C(=O)NC(C)C)C[C@@H]1C,inactive
15,COc1ccc2c3c(n(c2c1)C)[C@H](CO)N(C[C@]13CCN(CC1)C(=O)Nc1cccc(c1)F)C(=O)CN1CCOCC1,inactive
16,C[C@H](CO)N1C[C@H](C)[C@H](CN(C)Cc2ccc(-c3ccccc3)cc2)Oc2ccc(NC(=O)CCC(F)(F)F)cc2CC1=O,inactive
17,CO[C@H]1CN(C)C(=O)c2cc(NS(=O)(=O)CC(F)(F)F)ccc2OC[C@@H](C)N(Cc2cccnc2)C[C@@H]1C,inactive
18,NCCSC12CC3CC(CC(C3)C1)C2,inactive
19,C=CC[C@H](CC(=O)NCCO)C(=O)NC[C@H](OC(=O)[C@@H](CC=C)CC(=O)OC(C)(C)C)c1ccccc1,inactive
20,C[C@H](CO)N1C[C@H](C)[C@@H](CN(C)C(=O)C2CCCCC2)OCCCC[C@H](C)Oc2ccc(NC(=O)NC3CCCCC3)cc2C1=O,inactive
21,C[C@@H]1CN([C@@H](C)CO)C(=O)c2cc(NC(=O)C3CCCCC3)ccc2O[C@@H](C)CCCCO[C@H]1CN(C)Cc1ccc(C(F)(F)F)cc1,active
22,C[C@H](CO)N1C[C@H](C)[C@@H](CN(C)Cc2ccc(C(=O)Nc3ccccc3N)cc2)Oc2ccc(NC(=O)Nc3ccccc3)cc2CC1=O,inactive
23,O=C(CCCCCNC(=O)OCCCCO[C@@H]1C[C@H](C2CCCCC2)C=C(C(=O)N2CCOCC2)O1)NO,inactive
24,CNC(=O)C(=O)Nc1ccc(C)c(F)c1,inactive
25,O=C(C[C@H]1CC[C@@H]2[C@H](COC[C@H](O)CN2C(=O)c2ccc(F)cc2)O1)NCCCN1CCOCC1,inactive
26,C[C@H]1CN([C@@H](C)CO)C(=O)c2cc(NC(=O)Cc3cn(C)c4ccccc34)ccc2O[C@H]1CN(C)Cc1ccc(-c2ccccc2)cc1,inactive

row,Structure (SMILES),cytotoxicity call
1,Cn1cnc(CCNC(=O)C[C@@H]2CC[C@@H]3[C@H](COC[C@@H](O)CN3C(=O)Nc3ccc(Cl)cc3)O2)c1,inactive
2,COCCOC(=O)N1C(=O)[C@@]2(c3ccccc31)[C@H](C(=O)N1CCc3cc(OC)c(OC)cc3C1)[C@H]1C(=O)O[C@H](c3ccccc3)[C@H](c3ccccc3)N1[C@@H]2c1ccc(O)cc1,inactive
3,CCOC(=O)N[C@H]1CCS(=O)(=O)C1,inactive
4,O=C(O)c1n[nH]c2c1C[C@H]1C[C@@H]21,inactive
5,C[C@@H]1CN([C@@H](C)CO)C(=O)c2cc(NC(=O)Nc3cccc4ccccc34)ccc2O[C@@H](C)CCCCO[C@@H]1CN(C)Cc1ccc2c(c1)OCO2,inactive
6,C=CCC[C@H](Cc1ccc(F)cc1)C(=O)O[C@@H](CNC(=O)[C@H](CC=C)CC(=O)N(CCO)Cc1ccccc1)c1ccccc1,inactive
7,C[C@@H]1CCCCO[C@@H](CN(C)C(=O)Nc2ccccc2)[C@H](C)CN([C@H](C)CO)C(=O)c2cc(NC(=O)C3CCCCC3)ccc2O1,inactive
8,C[C@H](CO)N1C[C@H](C)[C@@H](CN(C)S(=O)(=O)c2cccc(F)c2)Oc2ncc(C#CC3CCCC3)cc2C1=O,inactive
9,CCN1CCN(C2=C(NS(=O)(=O)c3ccc(Br)s3)C(=O)c3ccccc3C2=O)CC1,active
10,COc1ccc(S(=O)(=O)Nc2cccc3c2O[C@H](CN(C)C(=O)Nc2cccc4ccccc24)[C@H](C)CN([C@@H](C)CO)C3=O)cc1,inactive
11,COc1ccccc1CNC(=O)C[C@H]1C[C@H]2c3cc(NC(=O)Cc4ccncc4)ccc3O[C@H]2[C@H](CO)O1,inactive
12,C[C@@H]1CN([C@@H](C)CO)C(=O)c2cccc(NC(=O)Nc3cccc4ccccc34)c2O[C@@H]1CN(C)S(=O)(=O)c1ccc(Cl)cc1,inactive
13,CSCc1nc(=O)cc(C(=O)O)[nH]1,inactive
14,COc1ccc([Si](C)(C)[C@H]2[C@H](CCO)O[C@@]3(C(=O)N(Cc4ccc(N5C(=O)COc6ccccc65)cc4)c4ccccc43)[C@@H]2C)cc1,active
15,CCc1ccc(CCOc2ccc(CC3SC(=O)NC3=O)cc2)nc1.Cl (stereo unspecified),inactive
16,C[C@@H]1CN([C@@H](C)CO)C(=O)CCCn2nncc2CO[C@H]1CN(C)C(=O)c1ccc(N2CCN(C)CC2)cc1,inactive
17,COc1cccc(-c2ccc3c(c2)O[C@@H](CN(C)C(=O)C2CCOCC2)[C@H](C)CN([C@@H](C)CO)S3(=O)=O)c1,inactive
18,C[C@@H]1CN([C@H](C)CO)C(=O)c2cc(NC(=O)CCCN(C)C)ccc2O[C@@H]1CN(C)Cc1ccccc1,inactive
19,C[C@@H]1CCCCO[C@H](CN(C)C(=O)Nc2ccccc2)[C@H](C)CN([C@@H](C)CO)C(=O)c2cc(NS(=O)(=O)c3ccc(Cl)cc3)ccc2O1,inactive
20,C[C@@H]1CCCCO[C@H](CN(C)Cc2ccc(C(=O)O)cc2)[C@H](C)CN([C@H](C)CO)C(=O)c2cc(NS(=O)(=O)c3ccc(Cl)cc3)ccc2O1,inactive
21,C[C@@H]1CN([C@@H](C)CO)C(=O)Cc2cc(NC(=O)NC3CCCCC3)ccc2O[C@@H]1CN(C)Cc1ccc(Cl)c(Cl)c1,active
22,C[C@H](O)C#Cc1ccc2c(c1)O[C@H](CN(C)C(=O)c1ccccc1)[C@H](C)CN([C@@H](C)CO)S2(=O)=O,inactive
23,C[C@@H]1CN([C@H](C)CO)C(=O)c2cc(NS(=O)(=O)c3ccc(Cl)cc3)ccc2O[C@@H](C)CCCCO[C@H]1CN(C)S(=O)(=O)c1ccc(F)cc1,active
24,C[C@H]1CN([C@@H](C)CO)S(=O)(=O)c2ccc(C#CCC3CCCC3)cc2O[C@@H]1CN(C)C(=O)CN(C)C,inactive
25,C[C@@H]1CN([C@@H](C)CO)C(=O)c2cc(NS(C)(=O)=O)ccc2O[C@@H](C)CCCCO[C@@H]1CN(C)C(=O)CCCN(C)C,inactive
